Assay outcomes deposited in PubChem BioAssay by Buhrlage Lab, Dana-Farber Cancer Institute and Novartis Institutes for BioMedical Research (Cambridge, Mass).
USP8 block – inhibitors of human USP8 deubiquitinase. P40818. purified USP8, Ub-rhodamine cleavage fluorescence, 30 min. inhibition, % at 20 µM. 47,000 tested, 4.2% active. AID 1645853
USP17 block – inhibitors of human USP17 deubiquitinase. purified USP17, Ub-rhodamine cleavage fluorescence, 3 h. AID 1645855. inhibition, % at 50 µM. A8MUK1. 47,000 tested, 6.5% active
USP28 block – inhibitors of human USP28 deubiquitinase | Q96RU2 | AID 1645857 | 47,000 tested, 3% active | inhibition, % at 25 µM | purified USP28, Ub-rhodamine cleavage fluorescence, 30 min
USP10 inh – inhibitors of human USP10 deubiquitinase; Q14694; purified USP10, Ub-rhodamine fluorescence, 60 min; inhibition, % at 20 µM; 47,000 tested, 1.1% active; AID 1645856
USP30 block – blocks human USP30 ubiquitin-rhodamine cleavage; 47,000 tested, 5.3% active; inhibition, % at 25 µM; AID 1645860; purified USP30, Ub-rhodamine cleavage fluorescence
Hits are given with their value; n = inactive; x = not tested or not shown. Hits are enriched below; roughly 13% of the tested compounds scored in any of these assays. Rule as the data show it: active = inhibition above about 30%; inactive = the rest.

SMILES	USP8 block	USP17 block	USP28 block	USP10 inh	USP30 block
Cc1ccc(NC(=O)c2sc(=S)n(CCc3ccccc3)c2N)cc1	n	76	n	n	44
COC(=O)c1ccc(NC(=O)c2ccc(COc3cc(Cl)ccc3Cl)cc2)cc1	n	47	n	n	n
Cc1cccc(N2CCN(C(=O)NCc3ccccc3)CC2)c1C	n	n	n	n	n
NC(=O)c1sc(N2CCCCC2)nc1N	n	n	n	n	n
Cc1nn(-c2ccccc2)c2c1C(c1ccco1)c1c(ncn3nc(CO/N=C/c4ccccc4)nc13)O2 (stereo unspecified)	n	n	n	n	n
O=C(COc1ccccc1)Nc1ccc(-c2nc3cnccc3o2)c(O)c1	84.0	n	n	n	n
C[C@]12CN(Cc3cccc4cccnc34)C[C@H]1NC(=O)c1ccccc1C2=O	44	n	n	n	n
O=C(/C=C/c1ccc(OCc2cccc(Cl)c2)cc1)NC1CCCC1	n	36	n	n	n
CC1CCC(NC(=O)C2(C)Cc3ccccc3C(=O)N2C2CCCCC2)CC1 (stereo unspecified)	n	n	n	n	30.2
CCCn1nnnc1CN1CCc2cc(OC)c(OC)cc2C1c1ccccc1 (stereo unspecified)	n	n	n	n	32.6
CCc1nc2cc(NC(=O)c3cccc(N4CCCC4=O)c3)ccc2n1C	n	n	62	n	n
C=C(CCC=C(C)C)[C@H]1CC[C@]2(C)[C@@H]1CC[C@@H]1[C@@]3(C)CCC(=O)C(C)(C)[C@@H]3CC[C@]12C	n	40.5	n	n	31.4
CC(C)(CC(=O)O)CC(=O)N1CCN(c2ncccc2C#N)CC1	n	n	n	n	n
Cc1ccccc1NC(=O)c1ccc(N2CCCCC2)nn1	n	47	n	n	70
Cc1cccc(-n2ncc(C(=O)N3CCc4ccccc43)c2-n2cccc2)c1	n	n	n	n	42.4
Cc1cccn2c(=O)c3cc(C#N)c(=O)n(-c4ccccc4[N+](=O)[O-])c3nc12	n	39	n	n	n
CCc1ccc(NC(=O)CSc2ncc(S(=O)(=O)c3ccccc3)c(=O)[nH]2)cc1	n	n	n	n	38
COc1cc(C(=O)Nc2cc(-c3ccc(F)c(F)c3)no2)cc(OC)c1OC	43	n	n	n	n
CCc1nc(SCC(=O)c2ccc(Cl)cc2)c2oc3ccccc3c2n1	n	n	n	n	n
O=C(CC1c2ncccc2C(=O)N1Cc1ccc(F)cc1)N1CCOCC1 (stereo unspecified)	n	n	n	n	n
Cc1occ(O)c(=O)c1O	n	n	n	n	n
CCOc1ccc(C(=O)N2CCC(c3nc(C)ncc3-c3cc(C)no3)CC2)o1	n	n	n	n	36
CCOc1cc2[nH]c(=O)n(Cc3ccc(C(=O)NCCCN4CCC(C)CC4)cc3)c(=O)c2cc1OCC	n	n	n	n	35
O=C(c1ccccn1)N1CCC(c2ccc(Nc3ncccn3)cn2)CC1	n	n	n	n	n
O=C(Nc1ccc2[nH]c(=O)[nH]c2c1)c1cc2c(s1)CCCCC2	53.4	n	n	n	n
SMILES	USP8 block	USP17 block	USP28 block	USP10 inh	USP30 block
COc1ccccc1CN1C(=O)c2ccccc2CC1(C)C(=O)NC1CCC(C)CC1 (stereo unspecified)	n	x	n	n	n
Cn1c(=O)c2c(SCC(=O)NCc3ccc4c(c3)OCO4)nc(-c3ccc([N+](=O)[O-])cc3)nc2n(C)c1=O	n	n	n	n	31
CSc1ccc(CNC(=O)c2nnn3cc(C)[nH]c(=O)c23)cc1	n	n	n	n	n
COc1ccc(CCNC(=O)c2sc(NC3CC3)nc2C)cc1	n	n	n	n	n
Cc1cc(Nc2ccc(Cl)cc2)n2nc(-c3cccnc3)nc2n1	n	n	n	n	n
O=C(Nc1ccc(N2CCOCC2)cc1)c1cccc(S(=O)(=O)N2CCCC2)c1	n	n	n	n	n
Cc1ncc(C(=O)N2CC[C@H]3NC(=O)c4ccccc4OCC/C=C/C[C@H]3C2)cn1	n	n	n	n	n
CCc1nc(SCC(=O)Nc2cc(C)ccc2OC)c2oc3ccccc3c2n1	n	41	n	n	42
Cc1nnc(-c2nnc(NCc3ccc(Cl)cc3)c3ccccc23)o1	n	52	n	n	37
